These results are taken from ChEMBL document CHEMBL3988442, “University of Dundee, Small-Polar-MMV Screening Library” (2021).

Holding throughout (design): scale not given: direction of the effect not stated beside the values
For test [1], the target named is Protein translocase subunit SecA (Escherichia coli (strain K12)) (UniProt P10408). The experiment in a line: Assay to Identify E. coli SecA ATPase Inhibitors. The format is functional. To be noted: 30 µM.
In test [2] the target is T1, Ubiquitin-activating enzyme e1, putative (Leishmania donovani (strain BPK282A1)) (UniProt E9BSI1).
T1 sequence (whole entry): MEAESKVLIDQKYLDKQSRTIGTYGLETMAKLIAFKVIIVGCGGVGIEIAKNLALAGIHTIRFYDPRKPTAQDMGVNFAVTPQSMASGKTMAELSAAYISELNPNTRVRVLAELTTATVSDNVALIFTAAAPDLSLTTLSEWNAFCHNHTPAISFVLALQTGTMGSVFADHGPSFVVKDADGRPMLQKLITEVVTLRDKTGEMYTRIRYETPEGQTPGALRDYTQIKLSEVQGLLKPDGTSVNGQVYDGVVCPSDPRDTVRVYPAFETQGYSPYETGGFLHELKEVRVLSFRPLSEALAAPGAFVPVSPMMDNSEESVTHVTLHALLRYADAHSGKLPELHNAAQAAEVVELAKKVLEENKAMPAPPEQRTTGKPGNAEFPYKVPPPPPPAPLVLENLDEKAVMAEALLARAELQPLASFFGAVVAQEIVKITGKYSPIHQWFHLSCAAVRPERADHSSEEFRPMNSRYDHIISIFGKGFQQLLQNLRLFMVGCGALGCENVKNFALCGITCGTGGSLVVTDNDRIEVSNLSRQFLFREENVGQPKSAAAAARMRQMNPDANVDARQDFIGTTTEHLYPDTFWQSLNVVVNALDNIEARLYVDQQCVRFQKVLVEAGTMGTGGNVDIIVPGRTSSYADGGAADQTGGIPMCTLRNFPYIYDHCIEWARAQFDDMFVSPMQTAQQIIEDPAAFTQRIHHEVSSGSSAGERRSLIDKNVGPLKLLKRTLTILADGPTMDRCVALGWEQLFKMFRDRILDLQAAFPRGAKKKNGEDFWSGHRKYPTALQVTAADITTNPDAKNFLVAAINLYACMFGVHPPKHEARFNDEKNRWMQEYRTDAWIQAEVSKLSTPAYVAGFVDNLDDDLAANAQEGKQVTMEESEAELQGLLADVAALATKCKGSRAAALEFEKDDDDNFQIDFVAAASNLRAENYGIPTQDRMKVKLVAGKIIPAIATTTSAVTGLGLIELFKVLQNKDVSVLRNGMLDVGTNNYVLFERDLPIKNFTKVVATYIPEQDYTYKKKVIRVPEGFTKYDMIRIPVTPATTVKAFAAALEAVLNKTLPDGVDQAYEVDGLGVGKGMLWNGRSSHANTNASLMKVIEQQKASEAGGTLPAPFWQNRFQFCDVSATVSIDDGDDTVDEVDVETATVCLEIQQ
The experiment in a line: Leishmania donovani Ubiquitin Activating Enzyme (LdE1). The format is functional. To be noted: 30 µM.

Test [3] addresses AMP-activated protein kinase, AMPK (Homo sapiens) (UniProt P54646+O43741+P54619+Q9UGJ0+Q9Y478+Q13131+Q9UGI9). The experiment in a line: AMP-dependent Kinase enzyme assay. An in vitro enzyme assay that detects ADP turnover that is directly proportional to AMPK activity. This uses naive AMPK that is activated during the assay with MK-8722. The format is functional. To be noted: 30 µM.

In test [4] the target is Sialic acid-binding Ig-like lectin 9 (Homo sapiens) (UniProt Q9Y336). The experiment in a line: Hs-Siglec9 ALPHAscreen SOP 20170721. Particulars: 10 µM. For orientation: In Alpha technology, singlet oxygen from a donor bead excites a nearby acceptor bead.
A further test has as its system Trypanosoma cruzi. The experiment in a line: Trypanosoma cruzi phosphomannomutase and mannose-1-phosphate guanylyltransferase assay. Particulars: 10 µM. Type of test: functional.
For test [5], the target named is T2, Arginase-2, mitochondrial (Homo sapiens) (UniProt P78540).
T2 sequence (whole entry): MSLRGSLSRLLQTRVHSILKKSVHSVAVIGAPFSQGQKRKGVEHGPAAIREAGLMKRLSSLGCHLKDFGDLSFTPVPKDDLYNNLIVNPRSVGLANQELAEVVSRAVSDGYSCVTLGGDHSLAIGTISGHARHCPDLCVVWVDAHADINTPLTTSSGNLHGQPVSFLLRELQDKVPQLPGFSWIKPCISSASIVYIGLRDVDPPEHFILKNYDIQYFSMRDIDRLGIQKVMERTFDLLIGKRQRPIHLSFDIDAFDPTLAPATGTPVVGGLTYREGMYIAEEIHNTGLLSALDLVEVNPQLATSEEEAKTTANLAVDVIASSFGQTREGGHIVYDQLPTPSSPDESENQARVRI
The experiment in a line: in vitro enzyme assay to detect the production of urea directly proportional to the activity of Arginase II. Note: in the data most compounds retested in dose-response had high values. The format is functional. Particulars: 33.3 µM.

Test [6] addresses T3, Proteasome subunit beta (Trypanosoma cruzi) (UniProt O96673).
T3 sequence (whole entry): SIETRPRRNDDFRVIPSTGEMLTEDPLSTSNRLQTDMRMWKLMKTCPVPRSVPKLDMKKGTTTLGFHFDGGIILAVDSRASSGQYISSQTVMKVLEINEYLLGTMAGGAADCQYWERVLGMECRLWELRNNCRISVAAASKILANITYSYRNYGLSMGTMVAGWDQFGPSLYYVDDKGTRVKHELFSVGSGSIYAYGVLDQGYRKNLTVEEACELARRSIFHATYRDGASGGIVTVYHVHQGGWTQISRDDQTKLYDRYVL
The experiment in a line: Trypanosoma cruzi proteasome chymotrypsin-like activity (TcProtChymo) assay. Note: in the data most compounds retested in dose-response had high values. The format is functional. To be noted: 9.37 µM.

Another test is filed under the species Homo sapiens. The experiment in a line: To identify inhibition of the IFN signalling (Jak-Stat) pathway via expression of an eGFP reporter gene under the control of an IFN-stimulated response element (ISRE) containing MxA promoter. The format is functional. Particulars: 30 µM. On the technique in general: Reporter assays use an easily measured gene product as a stand-in for the process of interest.

The target in test [7] is T4, Tyrosyl-tRNA synthetase, putative (Trypanosoma cruzi (strain CL Brener)) (UniProt Q4DSP6).
T4 sequence (whole entry): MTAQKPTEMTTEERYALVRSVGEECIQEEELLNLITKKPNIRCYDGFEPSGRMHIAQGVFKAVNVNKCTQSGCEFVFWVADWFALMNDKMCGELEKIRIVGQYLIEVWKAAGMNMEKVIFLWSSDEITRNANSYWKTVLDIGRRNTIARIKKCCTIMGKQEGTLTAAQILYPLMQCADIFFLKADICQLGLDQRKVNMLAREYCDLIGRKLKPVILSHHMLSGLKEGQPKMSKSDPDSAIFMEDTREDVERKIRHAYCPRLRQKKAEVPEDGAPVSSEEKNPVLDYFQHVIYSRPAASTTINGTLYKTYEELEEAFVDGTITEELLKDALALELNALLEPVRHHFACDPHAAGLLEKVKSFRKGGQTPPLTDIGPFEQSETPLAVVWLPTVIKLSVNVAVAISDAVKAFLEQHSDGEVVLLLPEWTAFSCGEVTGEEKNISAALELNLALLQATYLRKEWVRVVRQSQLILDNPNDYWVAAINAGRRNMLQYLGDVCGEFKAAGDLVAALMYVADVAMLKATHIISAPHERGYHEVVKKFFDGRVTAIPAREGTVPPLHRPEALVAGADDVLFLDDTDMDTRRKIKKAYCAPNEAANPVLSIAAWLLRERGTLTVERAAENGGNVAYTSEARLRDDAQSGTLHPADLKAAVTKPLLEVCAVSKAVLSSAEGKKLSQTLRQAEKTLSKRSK
The experiment in a line: Trypanosoma cruzi tyrosyl tRNA synthetase (TcYRS) _High Tyrosine SOP. Note: in the data most compounds retested in dose-response had high values. Type of test: functional. To be noted: 30 µM.

Test [8] deals with T4, Tyrosyl-tRNA synthetase, putative (Trypanosoma cruzi (strain CL Brener)). The experiment in a line: Trypanosoma cruzi tyrosyl tRNA synthetase (TcYRS) SOP. Particulars: 30 µM. The format is functional.
In test [9] the target is Chromo domain-containing protein 1 (Saccharomyces cerevisiae (strain ATCC 204508 / S288c) (Baker's yeast)) (UniProt P32657). The experiment in a line: ScCHD-1 Enzyme Inhibition Assay. Note: in the data most compounds retested in dose-response had high values. Type of test: functional. To be noted: 30 µM.

For some of these results: Measured potencies and affinities stand elsewhere.

Sialic acid-binding Ig-like lectin 9 (Homo sapiens), sequence (Q9Y336 whole entry): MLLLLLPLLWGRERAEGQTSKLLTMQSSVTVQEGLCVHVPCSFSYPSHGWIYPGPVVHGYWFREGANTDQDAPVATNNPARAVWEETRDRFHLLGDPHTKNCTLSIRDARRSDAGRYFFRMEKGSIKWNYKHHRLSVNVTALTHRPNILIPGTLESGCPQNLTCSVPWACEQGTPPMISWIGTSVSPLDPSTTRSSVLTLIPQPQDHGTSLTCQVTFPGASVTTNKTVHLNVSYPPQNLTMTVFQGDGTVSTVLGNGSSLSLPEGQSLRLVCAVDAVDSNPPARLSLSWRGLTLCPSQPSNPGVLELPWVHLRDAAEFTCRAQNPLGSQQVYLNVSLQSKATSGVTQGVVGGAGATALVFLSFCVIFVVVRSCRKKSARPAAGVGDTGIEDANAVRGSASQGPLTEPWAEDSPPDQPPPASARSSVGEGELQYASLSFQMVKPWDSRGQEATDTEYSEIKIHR
Protein translocase subunit SecA (Escherichia coli (strain K12)), sequence (P10408 whole entry): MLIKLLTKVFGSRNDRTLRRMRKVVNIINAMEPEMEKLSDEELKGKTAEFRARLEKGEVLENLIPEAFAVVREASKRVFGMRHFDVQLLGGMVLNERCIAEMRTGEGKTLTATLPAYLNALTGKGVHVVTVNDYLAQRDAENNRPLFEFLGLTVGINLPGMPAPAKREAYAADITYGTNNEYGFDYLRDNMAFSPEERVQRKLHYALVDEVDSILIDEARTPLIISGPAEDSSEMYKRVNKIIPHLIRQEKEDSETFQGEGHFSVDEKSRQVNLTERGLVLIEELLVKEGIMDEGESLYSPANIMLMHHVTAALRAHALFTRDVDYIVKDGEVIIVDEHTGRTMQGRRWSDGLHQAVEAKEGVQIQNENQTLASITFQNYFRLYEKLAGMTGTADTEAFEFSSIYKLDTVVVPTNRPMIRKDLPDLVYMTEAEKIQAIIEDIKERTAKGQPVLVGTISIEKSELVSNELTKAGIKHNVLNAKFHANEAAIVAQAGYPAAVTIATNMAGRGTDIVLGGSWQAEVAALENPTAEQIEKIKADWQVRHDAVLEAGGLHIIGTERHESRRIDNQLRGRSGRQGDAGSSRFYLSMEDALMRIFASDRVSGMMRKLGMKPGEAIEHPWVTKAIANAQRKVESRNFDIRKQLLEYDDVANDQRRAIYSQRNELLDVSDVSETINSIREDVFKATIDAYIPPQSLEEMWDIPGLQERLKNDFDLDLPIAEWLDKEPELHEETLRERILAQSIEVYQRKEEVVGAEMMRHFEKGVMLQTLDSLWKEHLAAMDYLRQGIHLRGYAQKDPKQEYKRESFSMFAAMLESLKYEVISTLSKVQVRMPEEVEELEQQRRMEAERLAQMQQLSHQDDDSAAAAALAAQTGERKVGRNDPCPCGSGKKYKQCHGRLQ
Chromo domain-containing protein 1 (Saccharomyces cerevisiae (strain ATCC 204508 / S288c) (Baker's yeast)), sequence (P32657 whole entry, the tested form may be a part): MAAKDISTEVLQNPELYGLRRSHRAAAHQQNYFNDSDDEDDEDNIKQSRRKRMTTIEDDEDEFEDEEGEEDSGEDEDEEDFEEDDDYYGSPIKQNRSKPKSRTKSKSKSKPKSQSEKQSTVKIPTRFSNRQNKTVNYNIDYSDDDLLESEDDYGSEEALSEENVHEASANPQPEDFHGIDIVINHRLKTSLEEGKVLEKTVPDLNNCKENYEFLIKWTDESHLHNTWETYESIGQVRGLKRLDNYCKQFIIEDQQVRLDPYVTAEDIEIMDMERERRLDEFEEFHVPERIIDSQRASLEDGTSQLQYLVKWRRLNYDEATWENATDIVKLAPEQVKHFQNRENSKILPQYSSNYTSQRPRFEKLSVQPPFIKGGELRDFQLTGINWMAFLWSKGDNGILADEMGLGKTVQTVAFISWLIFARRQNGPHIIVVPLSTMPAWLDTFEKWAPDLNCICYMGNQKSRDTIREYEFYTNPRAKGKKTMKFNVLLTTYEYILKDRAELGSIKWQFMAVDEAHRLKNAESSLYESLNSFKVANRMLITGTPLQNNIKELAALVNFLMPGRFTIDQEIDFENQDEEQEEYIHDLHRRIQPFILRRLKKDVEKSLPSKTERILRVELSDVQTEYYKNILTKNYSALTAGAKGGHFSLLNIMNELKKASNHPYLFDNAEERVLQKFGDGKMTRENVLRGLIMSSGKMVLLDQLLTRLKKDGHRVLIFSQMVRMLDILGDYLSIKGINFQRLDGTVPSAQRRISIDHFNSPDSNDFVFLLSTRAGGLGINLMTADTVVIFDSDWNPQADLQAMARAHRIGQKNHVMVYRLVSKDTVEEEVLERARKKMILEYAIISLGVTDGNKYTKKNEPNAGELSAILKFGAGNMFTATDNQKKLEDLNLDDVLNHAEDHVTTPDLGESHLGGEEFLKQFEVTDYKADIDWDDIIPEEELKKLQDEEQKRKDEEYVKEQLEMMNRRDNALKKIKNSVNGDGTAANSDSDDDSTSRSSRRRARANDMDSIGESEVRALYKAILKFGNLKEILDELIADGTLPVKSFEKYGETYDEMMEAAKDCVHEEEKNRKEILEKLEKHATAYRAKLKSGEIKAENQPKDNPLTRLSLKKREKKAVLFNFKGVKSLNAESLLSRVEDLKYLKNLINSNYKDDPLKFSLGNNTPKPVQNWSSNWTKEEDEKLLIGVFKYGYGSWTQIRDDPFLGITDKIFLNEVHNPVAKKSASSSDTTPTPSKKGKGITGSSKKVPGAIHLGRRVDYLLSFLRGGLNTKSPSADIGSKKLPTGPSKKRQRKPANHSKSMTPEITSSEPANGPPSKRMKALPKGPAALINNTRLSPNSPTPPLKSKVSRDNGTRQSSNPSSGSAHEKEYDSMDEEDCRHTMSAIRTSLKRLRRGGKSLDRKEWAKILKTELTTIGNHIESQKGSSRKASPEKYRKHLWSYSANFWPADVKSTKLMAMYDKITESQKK

For the compound `COCCN1C(=O)C[C@H]2[C@H]1CCN2Cc1cccc(C#N)c1`, the Percent Effect in test [1] was -2.88%; in [2] it was 2.67%; in test [3] it was 7.27%; in [4], -1.09%; in the test with Trypanosoma cruzi, -2.95%; in [5], 3.03%. In addition, the Percent Effect in test [6] amounted to 5.9%; in the test filed under Homo sapiens, 6.32%; in [7], 1.06%; in [8] it was 1.28%; in test [9], 1.66%.
As for `Cc1cc(C)n(CC(=O)N2CCC(NS(=O)(=O)c3ccccc3)CC2)n1`, the Percent Effect was -0.375% in [1]; 13.2% in test [2]; 4.71% in test [3]; 6.53% in test [4]; -1.32% in the test on Trypanosoma cruzi; 0.383% in test [5]. Also, the Percent Effect in test [6] was 4.84%; in the test listed under Homo sapiens it was 15.1%; in [7], 1.47%; in test [8], 7.32%; in test [9], -3.29%.
Take `O=C(NCc1ccco1)[C@@H]1CCO[C@@H]2CCN(c3ccncn3)C[C@H]21`: the Percent Effect in test [1] was 0.562%; in test [2] it was 2.67%; in test [3] it was 2.84%; in test [4], 5.63%; in the test with Trypanosoma cruzi, -5.02%; in test [5] it was -56.5%. Moreover, the Percent Effect in test [6] was 5.64%; in the test listed under Homo sapiens, 3.81%; in test [7], 1.04%; in test [8] it was -25%; in [9], -8.67%.
Turning to `Cc1nc(-c2ccc(Cl)s2)sc1C(=O)NCCS(N)(=O)=O`, the Percent Effect in [1] is -5.36%; in [2] it was 10.8%; in test [3] it was 20%; in [4], 14.1%; in the test on Trypanosoma cruzi it was -1.95%; in test [5] it was 2.4%. Further, the Percent Effect amounted to 9.34% in test [6]; 6.3% in the test filed under Homo sapiens; 5.94% in test [7]; 13.4% in test [8]; 0.478% in test [9].
Regarding `O=C(NCC1CC1)[C@H]1CC[C@@H]2[C@@H](CCN2Cc2ccoc2)O1`, the Percent Effect is -9.56% in [1]; 16.2% in test [2]; -3.1% in test [3]; 26% in [4]; 4.99% with Trypanosoma cruzi; 3.23% in test [5]. In addition, the Percent Effect is 4.72% in test [6]; -7.7% in the test filed under Homo sapiens; 4.3% in test [7]; 6.17% in [8]; -12.2% in [9].
Regarding `NC(=O)C1CCN(C(=O)Cn2nc(-c3ccccc3)oc2=O)C1` (stereo unspecified), the Percent Effect is -4.97% in test [1]; 7.79% in [2]; 1.04% in test [3]; 8.76% in test [4]; 2.46% with Trypanosoma cruzi; -13.8% in [5]. The Percent Effect is 8.82% in test [6]; -30.7% in the test filed under Homo sapiens; 2.15% in test [7]; 13.6% in test [8]; -0.676% in test [9].
`CC(NC(N)=O)C(=O)N1CCCN(Cc2nccn2C(C)C)CC1` (stereo unspecified): the Percent Effect was -1.61% in test [1]; 1.27% in [2]; 7.49% in [3]; 0.743% in [4]; -1.13% in the test with Trypanosoma cruzi; -4.09% in [5]. Besides, the Percent Effect in test [6] was 2.74%; in the test listed under Homo sapiens, -2.71%; in test [7], 0%; in [8], 2.53%; in test [9], -3.12%.
As for `c1csc(-c2nc(CN3CCCC3Cn3cncn3)co2)c1` (stereo unspecified), the Percent Effect is -2.28% in test [1]; -5.48% in test [2]; -7.9% in test [3]; 1.3% in test [4]; 6.86% in the test on Trypanosoma cruzi; -3.18% in [5]. The Percent Effect in test [6] was 5.68%; in the test filed under Homo sapiens, -9.88%; in [7] it was 2.15%; in test [8], 5%; in [9], -3.71%.
Regarding `CC(C)(C)c1nnc(CN2CCN(CC(O)c3ccccc3)CC2)o1` (stereo unspecified), the Percent Effect is -4.73% in test [1]; 10.1% in test [2]; -1.08% in [3]; 7.24% in [4]; 2.55% in the test with Trypanosoma cruzi; 0% in test [5]. Further, the Percent Effect in [6] is -6.31%; in the test listed under Homo sapiens it was 10.4%; in [7], 5.42%; in test [8] it was 16.5%; in [9], -5.94%.
On to `Cc1ccc(C(=O)NCCCN2CCOCC2)c(Cl)c1`, for which the Percent Effect in [1] is -2.82%; in [2] it was 2.6%; in test [3], 2.57%; in test [4], 5.34%; in the test with Trypanosoma cruzi it was 6.79%; in test [5], -2.76%. The Percent Effect stood at 4.33% in test [6]; 18.2% in the test filed under Homo sapiens; 3.23% in test [7]; 11.1% in [8]; 108% in [9].
Take `CCN(C(=O)CCCOc1ccccc1F)c1ccncc1`: the Percent Effect is -5.32% in [1]; 18.4% in test [2]; -2.56% in test [3]; 5.73% in [4]; 5.36% with Trypanosoma cruzi; -20.1% in test [5]. Besides, the Percent Effect in test [6] is 10.1%; in the test filed under Homo sapiens it was 11.9%; in test [7], 5.32%; in test [8] it was 7.79%; in test [9], -5.44%.
